# Results filed as inconclusive are left out. Where a call stands in place of a potency, no number is given. The source made the active and inactive calls. Calls follow the shape of the full dose curve.
# Target: Estrogen receptor (Homo sapiens) (UniProt P03372)
# Assay: qHTS assay for small molecule agonists of estrogen receptor alpha signaling (AID 588514); also: nearly all actives have a fitted effect of over 70% in size
# Details: ER-alpha-UAS-bla HEK293, beta-lactamase ratio, 18 h; series mostly up to 76.8 µM
# Excerpt: NIH Chemical Genomics Center [NCGC]
# U.S. Environmental Protection Agency [EPA]
# National Institutes of Environmental Health Sciences [NIEHS]
# National Toxicology Program [NTP]
# Estrogen receptor alpha (ER-alpha) is an important member of nuclear hormone receptors. ER-alpha plays important role in breast cancer as well as in other women's health issues. The majority of breast cancers is estrogen receptor (ER) positive and depends on estrogen for growth. There is also growing concern for some of environmental chemicals which may contribute the increasing the incidence of breast cancer. Therefore, it is important to understand the effect of environmental chemicals in ER-alpha signaling pathway.
# NCGC Assay Protocol Summary
# Using a beta-lactamase reporter-gene under control of the ER response element, a cell-based assay [ER-alpha-UAS-bla GripTiteTM cell-Based Assay from Invitrogen] was used to measure ER-alpha signaling pathway in agonist mode. ER-alpha-UAS-bla-GripTite HEK 293 cells were used with assay medium containing 2% charcoal/dextran treated FBS, 0.1 mM NEAA and 1 mM sodium pyruvate. Cells were cultured in this assay medium overnight in the flasks before the assay. The assay was performed in clear bottom black Greiner 1536-well plates. 17-beta-estradiol was used as a positive control in the screen. Library compounds were measured for their ability to either stimulate the reporter gene activity. Compounds were screened in a titration series in 1536-well format. […] Data was normalized relative to 17-beta-estradiol control (20 nM, 100%), and DMSO only wells (basal, 0%). Concentration-response titration points for each compound were fitted to the Hill equation yielding concentrations of half-maximal stimulation (EC50) and maximal response (efficacy) values.
# qHTS protocol for ER-alpha beta-lactamase assay in agonist mode
# [Step] [Parameter] [Value] [Description]
# 1. Reagent; 6 uL; 5000 cells/well
# 2. Incubation; 37 C for 4 hrs
# 4. Controls (17-beta-estradiol); 23 nL
# - Dose response, start 1uM, 1:3 dilutions with duplicates
# - Two columns with 20 and 0.5 nM (final) concentration.
# 5. Incubation; 37 C for 18 hrs
# 6. Detection reagent; 1 uL of CCF4-dye
# 7. Incubation; RT for 2 hrs
# 8. Detection; Fluorescence; Envision plate reader or Acumen plate reader
# Sequence of Estrogen receptor (Homo sapiens) (P03372 whole entry, looked up): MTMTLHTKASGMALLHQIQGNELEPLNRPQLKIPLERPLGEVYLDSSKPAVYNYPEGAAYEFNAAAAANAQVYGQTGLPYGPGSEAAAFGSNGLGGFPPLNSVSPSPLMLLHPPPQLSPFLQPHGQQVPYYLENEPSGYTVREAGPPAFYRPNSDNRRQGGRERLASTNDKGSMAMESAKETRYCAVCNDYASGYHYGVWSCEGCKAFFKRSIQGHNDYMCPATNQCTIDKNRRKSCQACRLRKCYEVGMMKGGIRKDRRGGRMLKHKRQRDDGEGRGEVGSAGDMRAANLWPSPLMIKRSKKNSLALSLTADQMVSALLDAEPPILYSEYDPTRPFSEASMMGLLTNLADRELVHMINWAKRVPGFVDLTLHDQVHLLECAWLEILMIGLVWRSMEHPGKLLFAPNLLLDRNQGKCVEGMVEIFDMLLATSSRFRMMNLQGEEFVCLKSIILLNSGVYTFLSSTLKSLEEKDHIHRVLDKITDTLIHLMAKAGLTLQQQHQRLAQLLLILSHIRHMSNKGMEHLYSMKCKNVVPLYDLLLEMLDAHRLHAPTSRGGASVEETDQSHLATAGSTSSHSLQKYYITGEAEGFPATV
row,SMILES,Potency
1,Cc1ccc(S(=O)(=O)O)cc1C,inactive
2,CC(C)(C)CC(C)(C)c1ccc(OCCO)cc1,inactive
3,CC(C)O,inactive
4,CC/C=C\C/C=C\C/C=C\CCCCCCCC(=O)O,inactive
5,NCCN,0.199 µM (active)
6,[O-][N+](=Nc1ccccc1)c1ccccc1,inactive
7,c1ccc2ccccc2c1,inactive
8,C[C@H](CCC(=O)O)[C@H]1CC[C@H]2[C@@H]3[C@H](O)C[C@@H]4C[C@H](O)CC[C@]4(C)[C@H]3C[C@H](O)[C@]12C,inactive
9,NC(N)=O,inactive
10,NCCO/C=C/[C@H](N)C(=O)O,inactive
11,C[C@H](CCC(=O)O)[C@H]1CC[C@H]2[C@@H]3CC[C@@H]4C[C@H](O)CC[C@]4(C)[C@H]3C[C@H](O)[C@]12C,inactive
12,OC[C@H]1O[C@@H]2O[C@H]3[C@H](O)[C@@H](O)[C@@H](O[C@H]4[C@H](O)[C@@H](O)[C@@H](O[C@H]5[C@H](O)[C@@H](O)[C@@H](O[C@H]6[C@H](O)[C@@H](O)[C@@H](O[C@H]7[C@H](O)[C@@H](O)[C@@H](O[C@H]1[C@H](O)[C@H]2O)O[C@@H]7CO)O[C@@H]6CO)O[C@@H]5CO)O[C@@H]4CO)O[C@@H]3CO,11.2 µM (active)
13,Cc1ccc(S(=O)(=O)NCl)cc1,inactive
14,OC[C@H]1O[C@@](CO)(O[C@H]2O[C@H](CO)[C@@H](O)[C@H](O)[C@H]2O)[C@@H](O)[C@@H]1O,inactive
15,COC(=O)c1ccccc1O,inactive
16,OCl,inactive
17,CC(C)CCCCCCc1ccc(O)cc1,2.51 µM (active)
18,OCCOCCOCCO,inactive
19,Oc1cccc(O)c1O,8.91 µM (active)
20,CC[C@H]1OC(=O)[C@H](C)[C@@H](O[C@H]2C[C@@](C)(OC)[C@@H](O)[C@H](C)O2)[C@H](C)[C@@H](O[C@@H]2O[C@H](C)C[C@H](N(C)C)[C@H]2O)[C@](C)(O)C[C@@H](C)CN(C)[C@H](C)[C@@H](O)[C@]1(C)O,inactive
21,OCC(O)CO,inactive
22,Nc1ncnc2c1ncn2[C@H]1CC[C@@H](CO)O1,inactive
23,C=C(C)C1CC=C(C)CC1 (configuration not stated),inactive
24,OCc1ccccc1,inactive
25,CCCCC(CC)COS(=O)(=O)O (configuration not stated),inactive
26,CO[C@@H]1[C@H](OC(=O)/C=C/C=C/C=C/C=C/C(=O)O)CC[C@]2(CO2)[C@H]1[C@@]1(C)O[C@@H]1CC=C(C)C,inactive
27,CC1=CCC2CC1C2(C)C (configuration not stated),inactive

# Reference: PubChem BioAssay (NCATS)
